Measurements from PubChem BioAssay AID1345085 (National Center for Advancing Translational Sciences (NCATS), 2018).
Results filed as inconclusive are left out. A number with no mark means an inactive call. Activity calls are given as the source filed them. Calls come from the whole dose curve; as a rule, active = well fitted cell-killing curve with a large enough effect; inconclusive = small, poorly fitted or top-dose-only effect, or effect the other way; inactive = no such curve, though single readings can be large or run the other way.

What follows are compounds tested on SW626 (assay: Confirmatory qHTS for gynecologic anti-cancer compounds from libraries of approved drugs and bioactive compounds). Conditions: gynecologic cancer cell panel viability, ATPlite luminescence, 48 h; series mostly up to 57.6 µM; activity change, negative = viability loss: at the top concentration.
Summary of the method: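 Cells (1,000/well) were plated, left 16 h at 37 C/5% CO2, then given compound at 11 concentrations (1:3) from 57.5 uM to 0.977 nM for 48 h. ATPlite luminescence after 15 min at room temperature gave IC50 values.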
% is set by controls: 0 for no effect and ±100 for the full control effect; potency is the fitted concentration of half-maximal effect.
Note: nearly all actives have a fitted effect of over 55% in size.

Structure (SMILES)	activity change, negative = viability loss	Potency
CN1CCN(c2ccc(OC(F)(F)F)c(Nc3ncc4c(n3)-c3c(c(C(N)=O)nn3CCO)CC4)c2)CC1	3.2%	
Cc1cc(CN2CCN(c3c(Br)cnc4nc(-c5ccc(N6CCN(C)CC6)cc5)[nH]c34)CC2)no1		24.3 µM (active)
CC(C)C[C@H](NC(=O)[C@H](Cc1ccccc1)NC(=O)c1cnccn1)B(O)O		0.0137 µM (active)
Cc1cnc(Nc2ccc(OCCN3CCCC3)cc2)nc1Nc1cccc(S(=O)(=O)NC(C)(C)C)c1		19.3 µM (active)
NC1(c2ccc(-c3nc4ccn5c(=O)[nH]nc5c4cc3-c3ccccc3)cc2)CCC1	-17.6%	
CN(C)c1ccc2nc3ccc(=[N+](C)C)cc-3sc2c1		8.63 µM (active)
Cc1cc(SCc2sc(-c3ccc(C(F)(F)F)cc3)nc2C)ccc1OCC(=O)O	2.54%	
COc1cc(-c2nn(C3CCC(N4CCN(C(C)=O)CC4)CC3)c3ncnc(N)c23)ccc1NC(=O)c1cc2ccccc2n1C (stereo not drawn)		27.3 µM (active)
OCCNC1CCCc2c1[nH]c1ccc(-c3ccccc3)cc21 (stereo not drawn)		19.3 µM (active)
C=CC(=O)Nc1cc2c(Nc3ccc(F)c(Cl)c3)ncnc2cc1OCCCN1CCOCC1		21.7 µM (active)
COc1ccc2c(c1)c(CC(=O)O)c(C)n2C(=O)c1ccc(Cl)cc1	1.53%	
O=C1Cc2cc(CCN3CCN(c4nsc5ccccc45)CC3)c(Cl)cc2N1	-0.656%	
O=C(Nc1cn[nH]c1-c1nc2ccc(CN3CCOCC3)cc2[nH]1)NC1CC1	10.3%	
CCN1C[C@H](C)n2c(c(O)c3c(=O)n(Cc4ccc(F)c(Cl)c4)nc(C(=O)NC)c32)C1=O	7.26%	
Cc1cc(C(=O)N2CCN(c3cccc(Cl)c3)CC2)n(-c2ccccc2)n1	2.43%	
C1CCC(C(CC2CCCCN2)C2CCCCC2)CC1 (stereo not drawn)		27.3 µM (active)
Cc1c(C)n(Cc2ccc(-c3ccccc3C(=O)O)cc2)c2ccc(C(=O)N[C@@H](C)c3ccc([N+](=O)[O-])cc3)cc12	30.1%	

Structure (SMILES)	activity change, negative = viability loss	Potency
COc1cc(N2CCC(N3CCN(C)CC3)CC2)ccc1Nc1ncc(Cl)c(Nc2ccccc2S(=O)(=O)C(C)C)n1		21.7 µM (active)
Cc1cnc(Nc2ccc(CN3CCOCC3)cc2)nc1Nc1cccc(S(=O)(=O)NC(C)(C)C)c1		15.3 µM (active)
CCN(CC)CCOc1ccc(/C(=C(\Cl)c2ccccc2)c2ccccc2)cc1		89.1 µM (active)
CCC1C(=O)N(C)c2cnc(Nc3ccc(C(=O)NC4CCN(C)CC4)cc3OC)nc2N1C1CCCC1 (stereo not drawn)		2.43 µM (active)
Nc1ncn([C@@H]2O[C@H](CO)[C@@H](O)[C@H]2O)c(=O)n1	0.885%	
OCc1ccc(-c2ccc(-c3ccc(CO)s3)o2)s1		10.6 µM (active)
O=c1cc(CN2CCOCC2)occ1OCCCCCSc1ccnc2cc(C(F)(F)F)ccc12	0.329%	
CN(C)C(CCOc1cccc2ccccc12)c1ccccc1 (stereo not drawn)	-9.38%	
Nc1nccc(Oc2ccc(NC(=O)c3c[nH]cc(-c4ccc(F)cc4)c3=O)cc2F)c1Cl	-15.5%	
Cc1ccc(C(N)=O)cc1Nc1nccc(-c2cn(C(C)C)c3cnccc23)n1	8.56%	
O=c1[nH]c(=O)n([C@H]2C[C@H](O)[C@@H](CO)O2)cc1Br	-12.2%	
COc1c(C)c2c(c(O)c1C/C=C(\C)CCC(=O)O)C(=O)OC2	-28.5%	
Cc1ccc(C(=O)N(CCCN)C(c2nc3cc(Cl)ccc3c(=O)n2Cc2ccccc2)C(C)C)cc1 (stereo not drawn)		9.68 µM (active)
CC(C)Oc1ccc2c(=O)c(-c3ccccc3)coc2c1		21.7 µM (active)
COCCOc1nc(-c2ccc(Cl)c(Cl)c2)n(-c2ccc(NC(=O)CCl)cc2)n1		6.11 µM (active)
Nc1ccc(-c2ccc3ncc4ccc(=O)n(-c5cccc(C(F)(F)F)c5)c4c3c2)cn1		6.11 µM (active)
